Data published in PubChem BioAssay (NCATS).
Records with an inconclusive call do not appear. Entries that show only a call come without a potency. Calls of active or inactive are those of the source. Calls come from the whole dose curve; as a rule, active = well fitted curve in the direction sought with a large enough effect; inconclusive = small, poorly fitted or top-dose-only effect, or another doubt; inactive = no such curve, though single readings can be large; an effect the other way counts as inactive or inconclusive.

tested on: not listed separately; experiment: HepG2 viability counterscreen (readout 2: ATP content) against the NCATS DSHEA and TCM libraries (AID 1794840); conditions: ATP content luminescence; series mostly up to 27.3 µM;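 note: HepG2 cells exposed to substances for about 24 h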
Summary of the method: (§1)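 After HepG2 cells attach for ~4 h, substances are added and incubated ~24 h at 37C, 5% CO2. GF-AFC fluorescence then CellTiter-Glo luminescence give protease and ATP readouts.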

Q: With `Oc1cc(O)c2c(c1)O[C@@H](c1cc(O)c(O)c(O)c1)[C@H](O)C2` as the compound, how does the outcome read?
A: Its outcome is “inactive”.

Q: With `O=C(O[C@@H]1Cc2c(O)cc(O)cc2O[C@@H]1c1ccc(O)c(O)c1)c1cc(O)c(O)c(O)c1` as the compound, how does the outcome read?
A: Its outcome is “inactive”.

Q: With `C=CCc1ccc(OC)c(OC)c1` as the compound, how does the outcome read?
A: The outcome was “inactive”.

Q: For `CC1=C2[C@H](/C=C(\C)C(=O)O)CC[C@@H](C)[C@H]2CC1`, which outcome is on record?
A: The outcome was “inactive”.

Q: With `C=C1CC[C@H]2C[C@@H]1C2(C)C` as the compound, how does the outcome read?
A: The outcome was “inactive”.

Q: Which outcome does the source give for `C=C1C[C@@]23CC[C@H]4[C@@](C)(CCC[C@@]4(C)C(=O)O[C@@H]4O[C@H](CO)[C@@H](O)[C@H](O)[C@H]4O[C@@H]4O[C@H](CO)[C@@H](O)[C@H](O)[C@H]4O)[C@@H]2CC[C@]1(O[C@@H]1O[C@H](CO)[C@@H](O)[C@H](O)[C@H]1O[C@@H]1O[C@H](CO)[C@@H](O)[C@H](O)[C@H]1O)C3` here?
A: Its outcome is “inactive”.

Q: With `CC(C)=CCC[C@](C)(O[C@@H]1O[C@H](CO)[C@@H](O)[C@H](O)[C@H]1O)[C@H]1CC[C@]2(C)[C@@H]1[C@H](O)C[C@@H]1[C@@]3(C)CC[C@H](O)C(C)(C)[C@@H]3[C@@H](O[C@@H]3O[C@H](CO)[C@@H](O)[C@H](O)[C@H]3O)C[C@]12C` as the compound, how does the outcome read?
A: The outcome was “inactive”.

Q: For `CC(=O)O[C@@H]1CC[C@@]2(C)[C@@H](CC[C@]3(C)[C@@H]2C(=O)C=C2[C@@H]4[C@@H](C)[C@H](C)CC[C@]4(C)CC[C@]23C)[C@@]1(C)C(=O)O`, which outcome is on record?
A: The outcome was “inactive”.

Q: Which outcome does the source give for `CCCCC/C=C/C/C=C/CCCCCCCC(=O)O` here?
A: The outcome was “inactive”.

Q: With `CCCCCC(=O)O` as the compound, how does the outcome read?
A: The outcome was “inactive”.

Q: Which outcome does the source give for `CC(C)(O)[C@@H]1CC[C@](C)([C@H]2[C@@H](O)C[C@@]3(C)[C@@H]4C[C@H](O)[C@H]5C(C)(C)[C@@H](O[C@@H]6OC[C@@H](O)[C@H](O)[C@H]6O[C@@H]6O[C@H](CO)[C@@H](O)[C@H](O)[C@H]6O)CC[C@@]56C[C@@]46CC[C@]23C)O1` here?
A: The outcome was “inactive”.

Q: For `COc1ccccc1/C=C/C=O`, which outcome is on record?
A: Its outcome is “inactive”.

Q: For `CCCCCCCCCCCC(=O)O`, which outcome is on record?
A: The outcome was “inactive”.

Q: For `C=C(C)[C@H]1CC=C(CO)CC1`, which outcome is on record?
A: The outcome was “inactive”.

Q: With `CCCCCCCC/C=C/CCCCCCCC(=O)O` as the compound, how does the outcome read?
A: The outcome was “inactive”.

Q: With `CC1=C2[C@H]([C@@H](C)CC[C@@H]2/C=C(\C)C(=O)O)[C@@H](O)C1` as the compound, how does the outcome read?
A: The outcome was “inactive”.

Q: Which outcome does the source give for `O=c1cc(-c2ccc(O)c(O)c2)oc2cc(O[C@@H]3O[C@@H](CO)[C@@H](O)[C@@H](O)[C@H]3O)cc(O)c12` here?
A: The outcome was “inactive”.

Q: For `Cc1ccc(O)c(O)c1`, which outcome is on record?
A: The outcome was “inactive”.

Q: Which outcome does the source give for `CCCCCCCCC/C=C/C(=O)CCc1ccc(O)c(OC)c1` here?
A: The outcome was “inactive”.

Q: With `CCCCCCCC/C=C/CCCCCCCCCC(=O)O` as the compound, how does the outcome read?
A: The outcome was “inactive”.

Q: Which outcome does the source give for `CCCCCC/C=C/CCCCCCCCCC(=O)O` here?
A: The outcome was “inactive”.

tested on: not listed separately; experiment: HepG2 viability counterscreen (readout 1: protease activity) against the NCATS DSHEA and TCM libraries (AID 1794841); conditions: qHTS concentration series; series mostly up to 27.3 µM;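 note: cells exposed to compounds for about 24 h before the protease read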
Summary of the method: as §1

Q: For `Oc1cc(O)c2c(c1)O[C@@H](c1cc(O)c(O)c(O)c1)[C@H](O)C2`, which outcome is on record?
A: Its outcome is “inactive”.

Q: For `O=C(O[C@@H]1Cc2c(O)cc(O)cc2O[C@@H]1c1ccc(O)c(O)c1)c1cc(O)c(O)c(O)c1`, which outcome is on record?
A: The outcome was “inactive”.

Q: Which outcome does the source give for `C=CCc1ccc(OC)c(OC)c1` here?
A: Its outcome is “inactive”.

Q: With `C=C(C)C1CC=C(C)C(O)C1` (configuration not stated) as the compound, how does the outcome read?
A: Its outcome is “inactive”.

Q: With `CC1=C2[C@H](/C=C(\C)C(=O)O)CC[C@@H](C)[C@H]2CC1` as the compound, how does the outcome read?
A: Its outcome is “inactive”.

Q: Which outcome does the source give for `C=C1CC[C@H]2C[C@@H]1C2(C)C` here?
A: Its outcome is “inactive”.

Q: Which outcome does the source give for `CC(=O)O[C@@H]1CC[C@@]2(C)[C@@H](CC[C@]3(C)[C@@H]2C(=O)C=C2[C@@H]4[C@@H](C)[C@H](C)CC[C@]4(C)CC[C@]23C)[C@@]1(C)C(=O)O` here?
A: Its outcome is “inactive”.

Q: With `CCCCC/C=C/C/C=C/CCCCCCCC(=O)O` as the compound, how does the outcome read?
A: Its outcome is “inactive”.

Q: Which outcome does the source give for `CCCCCC(=O)O` here?
A: The outcome was “inactive”.

Q: With `CC(C)(O)[C@@H]1CC[C@](C)([C@H]2[C@@H](O)C[C@@]3(C)[C@@H]4C[C@H](O)[C@H]5C(C)(C)[C@@H](O[C@@H]6OC[C@@H](O)[C@H](O)[C@H]6O[C@@H]6O[C@H](CO)[C@@H](O)[C@H](O)[C@H]6O)CC[C@@]56C[C@@]46CC[C@]23C)O1` as the compound, how does the outcome read?
A: The outcome was “inactive”.

Q: With `O=C(/C=C/c1ccc(O)c(O)c1)OC1[C@H](O)CC(O)(C(=O)O)C[C@@H]1O` (some centres not stated) as the compound, how does the outcome read?
A: Its outcome is “inactive”.

Q: Which outcome does the source give for `COc1ccccc1/C=C/C=O` here?
A: Its outcome is “inactive”.

Q: With `CCCCCCCCCCCC(=O)O` as the compound, how does the outcome read?
A: The outcome was “inactive”.

Q: Which outcome does the source give for `C=C(C)[C@H]1CC=C(CO)CC1` here?
A: The outcome was “inactive”.

Q: With `CC1=C2[C@H]([C@@H](C)CC[C@@H]2/C=C(\C)C(=O)O)[C@@H](O)C1` as the compound, how does the outcome read?
A: Its outcome is “inactive”.

Q: With `O=c1cc(-c2ccc(O)c(O)c2)oc2cc(O[C@@H]3O[C@@H](CO)[C@@H](O)[C@@H](O)[C@H]3O)cc(O)c12` as the compound, how does the outcome read?
A: The outcome was “inactive”.

Q: With `Cc1ccc(O)c(O)c1` as the compound, how does the outcome read?
A: The outcome was “inactive”.

Q: For `CCCCCCCCC/C=C/C(=O)CCc1ccc(O)c(OC)c1`, which outcome is on record?
A: Its outcome is “inactive”.

Q: With `CCCCCC/C=C/CCCCCCCCCC(=O)O` as the compound, how does the outcome read?
A: The outcome was “inactive”.

biological target: Cytochrome P450 3A4 (Homo sapiens) (UniProt P08684); experiment: qHTS for inhibitors of CYP3A4 against the NCATS DSHEA and TCM libraries (AID 1919971); conditions: recombinant CYP3A4 enzyme activity, luminescence qHTS; series mostly up to 34.1 µM; note: potency is the fitted concentration of half-maximal effect
Sequence (P08684 whole entry, looked up, canonical isoform): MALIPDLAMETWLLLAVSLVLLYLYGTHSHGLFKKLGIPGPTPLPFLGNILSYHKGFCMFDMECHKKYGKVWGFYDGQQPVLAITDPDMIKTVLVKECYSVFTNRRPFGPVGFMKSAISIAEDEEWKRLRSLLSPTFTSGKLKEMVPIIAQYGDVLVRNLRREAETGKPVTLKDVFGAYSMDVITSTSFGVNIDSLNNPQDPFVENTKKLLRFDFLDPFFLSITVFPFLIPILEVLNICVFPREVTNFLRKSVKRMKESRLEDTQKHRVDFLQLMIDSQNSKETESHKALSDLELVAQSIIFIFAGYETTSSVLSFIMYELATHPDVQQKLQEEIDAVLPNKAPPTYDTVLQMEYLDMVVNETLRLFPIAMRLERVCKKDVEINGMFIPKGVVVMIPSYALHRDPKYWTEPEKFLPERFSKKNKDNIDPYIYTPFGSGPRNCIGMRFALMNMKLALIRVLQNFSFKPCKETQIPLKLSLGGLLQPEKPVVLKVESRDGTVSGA
Summary of the method: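 Concentration-response screening with isoform-matched pro-luciferin substrates. The CYP reaction was initiated by NADPH regenerating solution and ran 30-45 min in darkness at room temperature.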

Q: For `Oc1cc(O)c2c(c1)O[C@@H](c1cc(O)c(O)c(O)c1)[C@H](O)C2`, which Potency is on record?
A: Its Potency is “inactive”.

Q: Which Potency does the source give for `C=CCc1ccc(OC)c(OC)c1` here?
A: The Potency was “inactive”.

Q: With `C=C(C)C1CC=C(C)C(O)C1` (configuration not stated) as the compound, how does the Potency read?
A: The Potency was “inactive”.

Q: For `CC1=C2[C@H](/C=C(\C)C(=O)O)CC[C@@H](C)[C@H]2CC1`, which Potency is on record?
A: The Potency was “inactive”.

Q: Which Potency does the source give for `C=C1CC[C@H]2C[C@@H]1C2(C)C` here?
A: Its Potency is “inactive”.

Q: With `C=C1C[C@@]23CC[C@H]4[C@@](C)(CCC[C@@]4(C)C(=O)O[C@@H]4O[C@H](CO)[C@@H](O)[C@H](O)[C@H]4O[C@@H]4O[C@H](CO)[C@@H](O)[C@H](O)[C@H]4O)[C@@H]2CC[C@]1(O[C@@H]1O[C@H](CO)[C@@H](O)[C@H](O)[C@H]1O[C@@H]1O[C@H](CO)[C@@H](O)[C@H](O)[C@H]1O)C3` as the compound, how does the Potency read?
A: Its Potency is “inactive”.

Q: With `CC(C)=CCC[C@](C)(O[C@@H]1O[C@H](CO)[C@@H](O)[C@H](O)[C@H]1O)[C@H]1CC[C@]2(C)[C@@H]1[C@H](O)C[C@@H]1[C@@]3(C)CC[C@H](O)C(C)(C)[C@@H]3[C@@H](O[C@@H]3O[C@H](CO)[C@@H](O)[C@H](O)[C@H]3O)C[C@]12C` as the compound, how does the Potency read?
A: Its Potency is “inactive”.

Q: With `CCCCC/C=C/C/C=C/CCCCCCCC(=O)O` as the compound, how does the Potency read?
A: Its Potency is 22.4 µM (active).

Q: Which Potency does the source give for `CCCCCC(=O)O` here?
A: Its Potency is “inactive”.

Q: Which Potency does the source give for `CC(C)(O)[C@@H]1CC[C@](C)([C@H]2[C@@H](O)C[C@@]3(C)[C@@H]4C[C@H](O)[C@H]5C(C)(C)[C@@H](O[C@@H]6OC[C@@H](O)[C@H](O)[C@H]6O[C@@H]6O[C@H](CO)[C@@H](O)[C@H](O)[C@H]6O)CC[C@@]56C[C@@]46CC[C@]23C)O1` here?
A: Its Potency is “inactive”.

Q: With `O=C(/C=C/c1ccc(O)c(O)c1)OC1[C@H](O)CC(O)(C(=O)O)C[C@@H]1O` (some centres not stated) as the compound, how does the Potency read?
A: The Potency was “inactive”.

Q: With `COc1ccccc1/C=C/C=O` as the compound, how does the Potency read?
A: Its Potency is “inactive”.

Q: With `CCCCCCCCCCCC(=O)O` as the compound, how does the Potency read?
A: Its Potency is “inactive”.

Q: For `O=c1cc(-c2ccc(O)c(O)c2)oc2cc(O[C@@H]3O[C@@H](CO)[C@@H](O)[C@@H](O)[C@H]3O)cc(O)c12`, which Potency is on record?
A: The Potency was “inactive”.

Q: With `Cc1ccc(O)c(O)c1` as the compound, how does the Potency read?
A: Its Potency is “inactive”.

Q: Which Potency does the source give for `CCCCCCCCC/C=C/C(=O)CCc1ccc(O)c(OC)c1` here?
A: Its Potency is 15.8 µM (active).

Q: With `CCCCCC/C=C/CCCCCCCCCC(=O)O` as the compound, how does the Potency read?
A: The Potency was “inactive”.
